Shown are actives, neighbours in structure and some others; about 10% of the full set was active somewhere.
HPGD block: inhibitors of human 15-hydroxyprostaglandin dehydrogenase (HPGD) | purified HPGD, NADH fluorescence kinetic, PGE2 substrate | Potency, µM, for inactives: at the top dose activity change, negative = inhibition, actives largely listed as inhibitors | actives 4.3% (n = 150,000) | AID 894; active = well fitted inhibition curve with a large enough effect, not every such curve was filed as active; inconclusive = small, poorly fitted or top-dose-only effect, or another doubt; inactive = no such curve, though single readings can be large or run the other way; note: potency is the fitted concentration of half-maximal effect
Target sequence (P15428 whole entry, looked up): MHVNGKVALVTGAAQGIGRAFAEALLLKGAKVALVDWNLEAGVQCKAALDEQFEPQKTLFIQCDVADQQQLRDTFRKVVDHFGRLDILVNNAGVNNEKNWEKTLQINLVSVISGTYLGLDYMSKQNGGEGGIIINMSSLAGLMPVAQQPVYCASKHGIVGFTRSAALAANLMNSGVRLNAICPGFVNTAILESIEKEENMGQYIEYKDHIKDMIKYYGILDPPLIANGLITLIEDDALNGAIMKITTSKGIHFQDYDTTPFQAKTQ
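20 nM HPGD preincubated 15 min at room temperature with compound in 50 mM Tris-HCl pH 8, 0.01% Tween 20. Started with 1 mM NAD+ and 30 uM prostaglandin E2; NADH fluorescence (360/450 nm) read 5 times over 30-s intervals, last minus first.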
12-hLO inh: blocks human 12-lipoxygenase activity; P18054; purified 12-hLO, xylenol orange hydroperoxide absorbance; Potency, µM (doses to about 57.1 µM), for inactives: at the top dose activity change, negative = inhibition, actives largely listed as inhibitors; actives 0.12% (n = 150,000); note: potency is the fitted concentration of half-maximal effect; nearly all actives have a fitted effect of over 55% in size
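Purified human 12hLO (150 nM), preincubated 15 min with compound, then 40 uM arachidonic acid for 30 min, room temperature, Hepes pH 7.0 with 0.01% Triton X-100. Hydroperoxide detected by ferrous iron/xylenol orange; 573/405 nm absorbance ratio gives reaction progress.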
ALDH1A1 inh: blocks purified human ALDH1A1 activity. P00352. Purified ALDH1A1, NADH fluorescence, propionaldehyde substrate. Potency, µM (titrated, usually from 75.3 µM), for inactives: at the highest dose activity, negative = inhibition, actives largely listed as inhibitors. actives 7.3% (n = 220,000); active = well fitted inhibition curve with a large enough effect, not every such curve was filed as active; inconclusive = small, poorly fitted or top-dose-only effect, or another doubt; inactive = no such curve, though single readings can be large or run the other way;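 note: potency is the fitted concentration of half-maximal effect; plate controls were no enzyme wells and a reference inhibitor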
aGal spleen mod: inhibits or activates alpha-galactosidase in human spleen homogenate. P06280. human spleen homogenate, 4MU-alpha-Gal fluorescence, 40 min. Potency, µM (highest dose often 80 µM), for the others: at the top dose activity change, negative = inhibition, usual class: inhibitors. actives 0.008% (n = 240,000). AID 2107;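 note: potency is the fitted concentration of half-maximal effect; 0% = enzyme with vehicle and -100% = no enzyme basal signal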
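Spleen homogenate 1 ug + cpd (titration) + 4-MU-alpha-D-galactopyranoside 1 mM; 37C 40 min; 50 mM citrate/phosphate pH 5.0, 0.01% Tween-20; stop pH 10; fluorescence 365/440; AC50 via Hill.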
GLA inh pH 4.5: inhibitors of human alpha-galactosidase A at pH 4.5 | P06280 | purified enzyme, 4-MU-alpha-Gal fluorescence, pH 4.5 | activity change, negative = inhibition, % at 105 µM | 230,000 tested, under 10 active | AID 1467;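 note: 0% = full activity with enzyme and -100% = basal without enzyme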
Target sequence (P06280 whole entry, looked up): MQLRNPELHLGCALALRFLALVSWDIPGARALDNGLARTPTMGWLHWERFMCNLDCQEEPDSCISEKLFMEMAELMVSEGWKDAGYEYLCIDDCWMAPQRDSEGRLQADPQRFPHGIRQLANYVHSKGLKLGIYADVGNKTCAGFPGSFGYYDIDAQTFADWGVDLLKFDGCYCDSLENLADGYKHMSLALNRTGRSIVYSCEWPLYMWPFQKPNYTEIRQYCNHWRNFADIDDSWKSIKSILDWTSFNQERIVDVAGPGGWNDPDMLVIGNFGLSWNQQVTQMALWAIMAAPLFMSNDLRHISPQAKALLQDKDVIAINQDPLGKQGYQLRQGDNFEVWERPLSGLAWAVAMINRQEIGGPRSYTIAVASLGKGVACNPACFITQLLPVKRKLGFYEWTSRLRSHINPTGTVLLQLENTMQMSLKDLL
PNC assembly inh: blocks assembly of the perinucleolar compartment | activity change (PNC), negative = inhibition, % at 10 µM | actives 3.1% (n = 140,000) | PC3M PTB-GFP, PNC prevalence imaging, 16 h; active compounds read low;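 active = readout at or below -70, meaning at least 70% loss of cells showing the perinucleolar compartment, a nuclear body marking cancer cells; inconclusive = readout between -30 and a set limit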;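 note: plate controls were DMSO wells for no effect and camptothecin positive control wells for full effect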
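PC3M cells stably expressing PTB-GFP, 750–1000 cells/well, treated 16 h at 37 °C with compound (23 nl of library stock), in duplicate. After paraformaldehyde fixation and Hoechst stain, imaged at 20x; PNC prevalence scored by image analysis.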
* marks the source's active call; other numbers are inactive results; u = inconclusive; x = not tested or not shown; [ ] = dose if it differs, or a comment. Unless noted, calls come from the whole dose curve; as a rule, active = well fitted curve in the direction sought with a large enough effect; inconclusive = small, poorly fitted or top-dose-only effect, or another doubt; inactive = no such curve, though single readings can be large; an effect the other way counts as inactive or inconclusive. Unless noted, % is set by controls: 0 for no effect and ±100 for the full control effect.

SMILES	HPGD block	12-hLO inh	ALDH1A1 inh	aGal spleen mod	GLA inh pH 4.5	PNC assembly inh
Cc1c(NC(=O)C(C)OC(=O)c2ccc(Cl)nc2)c(=O)n(-c2ccccc2)n1C (stereo not given)	-3%	-7%	8%	1%	2	u
N#Cc1c(-c2ccccc2Cl)cc(-c2ccccc2)[nH]c1=S	x	x	10µM*	-11%	5	x
CC(=O)NCCc1ccc(S(=O)(=O)Nc2cccnc2)cc1	-2%	4%	0%	-6%	-1	-82*
COC(=O)C1=C(C)N(CCc2c[nH]c3ccccc23)C(=O)/C1=C\N(C)C	x	x	13µM*	1%	4	x
CC(C)C1NC(=O)[C@H](CCCCN)NC(=O)[C@@H](Cc2c[nH]c3ccccc23)NC(=O)[C@H](Cc2ccc(O)cc2)NC(=O)[C@H](C)N(C)C(=O)[C@H](Cc2ccccc2)NC1=O (stereo not given in full)	4%	x	-12%	0%	-7	x
CCC(=O)Nc1ccc(C(=O)CSc2nnc(-c3ccc(O)cc3)n2CC2CCCO2)cc1 (stereo not given)	-7%	-2%	25µM*	1%	0	u
CC1(O)C(=O)C=C2C=C3CCCN3C=C2C1=O (stereo not given)	x	x	u	3%[17.5 µM]	x	x
Cc1cc(=O)oc2c1ccc1oc(/C(=N/O)c3ccccc3)c(C)c12	13µM*	-3%	u	-11%	-8	38
COCCCn1c(=O)/c(=C\c2ccccc2OC(F)F)s/c1=C(/C#N)C(=O)N1CCOCC1	x	x	6.3µM*	2%	-7	x
Cn1c(=O)c2c(nc(CN3CCC(C(N)=O)CC3)n2Cc2c(Cl)cccc2Cl)n(C)c1=O	-2%	1%	14µM*	7%	-10	u
COc1ccc(-n2c(=O)c(CCc3ccccc3)nc3cncnc32)cc1	x	x	u	-14%	x	x
COC(=O)c1c(NC(=O)Cc2cccs2)sc(C)c1C	-15%	-4%	u	6%	-9	-14
CCn1ccc(C(=O)Nc2c(C)nn(Cc3c(F)c(F)c(F)c(F)c3F)c2C)n1	-9%	-3%	1%	2%	-12	u
CNc1nc(SCc2ccccc2Cl)nc2c1CCCC2	-7%	-3%	0%	5%	-12	18
CC(=O)N1Cc2ccccc2C(C)CC12CCCC2 (stereo not given)	-4%	0%	1%	5%	4	-15
CN(/C(=N\S(=O)(=O)c1ccccc1)C(F)(F)F)c1ccccc1	-19%	14%	28µM*	6%	-13	25
CCCCCCCCCCCCCCCC(=O)NCCc1c[nH]c2ccccc12	x	x	3%	10%	5	x
CN(Cc1cccs1)S(=O)(=O)c1cccs1	28µM*	1%	u	14%	-4	u
Cc1ccn2cc(-c3ccc(NS(=O)(=O)c4ccccc4)cc3)nc2c1	22µM*	-2%	-5%	4%	2	18
N#CC1=C(N)SC(N)=C(C#N)C1c1c(Cl)cccc1Cl	u	-27%	22µM*	-1%	1	u
CN(Cc1ccco1)c1ncncc1-c1cccnc1	x	x	u	15%	x	x
Cc1ccc(-c2nn(CC(=O)NN3CCOCC3)c(=O)c3ccccc23)cc1	x	x	-4%	-11%	1	x
COc1cccc(Nc2ncc3nc(C)c(=O)n(C)c3n2)c1	x	x	3%	25%	x	x
COc1ccc(CN(C(=O)c2cnccn2)C(C(=O)NC(C)(C)C)c2cc(OC)c(OC)c(OC)c2)cc1 (stereo not given)	-1%	-6%	-1%	0%	0	-95*
CC(C)C[C@H](N)c1nnc(S(=O)(=O)Cc2ccc(F)cc2)o1	25µM*	-13%	1.6µM*	-5%	-3	-13
SMILES	HPGD block	12-hLO inh	ALDH1A1 inh	aGal spleen mod	GLA inh pH 4.5	PNC assembly inh
S=C(NCCc1ccccc1)Nc1cccc2cnccc12	x	x	20µM*	0%	4	x
COC(=O)c1ccc(CSc2nc3sc(C(=O)O)c(C)c3c(=O)[nH]2)cc1	x	x	u	6%	3	x
COc1ccc(/C=N/NC(=O)CN2CCSCC2)cc1C	-26%	-5%	10µM*	3%	3	41
Cc1ccccc1-c1noc(N)c1C#N	-15%	4%	-2%	3%	0	39
Cc1ccc(/C=C/C(=O)NCc2ccc(S(N)(=O)=O)cc2)o1	x	x	1.8µM*	3%	16	x
COc1ccc(-n2c(N)c(C(=O)NCC3CCCO3)sc2=S)cc1 (stereo not given)	16µM*	-1%	u	2%	-6	48
O=C(CSc1ccc2nnc(-c3ccc(Cl)cc3)n2n1)N1CCc2ccccc21	14µM*	-6%	u	0%	-6	u
Cc1cc(C)c2c3c(sc2n1)C1(CCSCC1)C(C#N)=C(N)O3	-17%	-1%	25µM*	1%	-6	-25
O=C(CC(NC(=O)c1ccccc1Cl)c1ccccc1)NCCc1ccc(Cl)cc1 (stereo not given)	-3%	2%	-3%	-3%	7	-108*
O=C1c2cccc3cccc(c23)C(=O)N1c1cccnc1	x	-5%	3%	5%	-3	25
CCCOc1ccc(N2C(=O)CC(SCCN)C2=O)cc1 (stereo not given)	-13%	4%	0.22µM*	-1%	-5	36
CC1=C(/C=C/C(=C/C=C/C(C)=C/C(=O)O)c2ccc(C)cc2)C(C)(C)CCC1	-19%	-20%[0.00818 µM]	u	-10%	-10	x
COCCn1c(=NC(=O)CSCC(=O)Nc2cc(C)on2)sc2cc(C(=O)OC)ccc21	-11%	2%	u	-3%	2	-113*
CCOC(=O)C1CCCN(C(=O)c2cccs2)C1 (stereo not given)	-4%	1%	-2%	0%	7	22

Bioassay records as filed in PubChem.
